This is part of a sample that, as a whole, favours compounds with a hit. Of some 83,000 tested, about 20% had one in any assay.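 For each line, cells grew in 96-well plates with the test compound present at a single concentration for 48 hours.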 Activity calls are given as the source filed them. Rule for the calls: active = growth percent below 10; inactive = the rest.
The molecules below were run on MDA-MB-468 breast (assay: NCI-60 one-dose screen, 48 h (100 = growth as untreated, 0 = no growth, -100 = all killed)). Conditions: 10 µM unless noted.

| SMILES | growth |
| --- | --- |
| CCOC(=O)c1sc(-c2ccc(OS(=O)(=O)C[C@]34CCC(CC3=O)C4(C)C)c(C=O)c2)nc1C | 3.2% (active) |
| Cc1cc(C)cc(Nc2ccc([N+](=O)[O-])c(NCCN3CCOCC3)n2)c1 | 20.8% (inactive) |
| COc1ccc2c(c1)c(-c1nc(-c3c[nH]c4ncccc34)cs1)cn2CCCN1CCOCC1 | 42% (inactive) |
| Cc1ccc(-c2csc(N/N=C/c3nc4ccccc4n3C3CC3)n2)cc1 | 98.5% (inactive) |
| N#Cc1c(-c2ccc(F)cc2)nc(N=Nc2c(O)[nH]c3ccc(Cl)cc23)nc1N1CCOCC1 | 47.1% (inactive) |
| Nc1cc(-c2c[nH]c3ccccc23)nc2cc(-c3c[nH]c4ccccc34)nn12 | 52.1% (inactive) |
| O=S(O)c1cc(Cl)cc(Cl)c1OCc1ccccc1 | 84% (inactive) |
| [2H]C([2H])([2H])Oc1ccc(F)cc1/C=C/C(=O)/C=C(/C=C/c1cc(F)ccc1OC([2H])([2H])[2H])OB(F)F | 69.5% (inactive) |
| COc1ncc(-c2ccc3nccc(-c4ccnnc4)c3c2)cc1NS(=O)(=O)c1ccc(F)cc1F | -73% (active) |
| CC(=O)c1cc2c(N)c(C(=O)Nc3cncc4ccccc34)sc2nc1C | 97% (inactive) |
| Cc1ccc(-c2nn(Cc3cn(-c4cc(C)nc5ccccc45)nn3)c3ncnc(N)c23)cc1 | 15.4% (inactive) |
| COc1cnc2c(c1)C(=O)c1c-2n(CCCN2CCN(C)CC2)c(=O)c2cc(Cl)ccc12 | 54.2% (inactive) |
| Cc1ccc(S(=O)(=O)NCCCNc2nccc(-c3[nH]c(-c4ccccc4)nc3-c3ccc(F)c(O)c3)n2)cc1 | 33.9% (inactive) |

— PubChem BioAssay (NCI)
